Screening results as filed in PubChem.
HCV inhibitor – qHTS Assay for Inhibitors of Hepatitis C Virus (HCV); 3.4% of 340,000 active; Huh7.5.1 HCVcc-Cre infection, luciferase reporter, 44 h; Potency, µM (titrated, usually from 41.8 µM), for the others: top-dose activity change, negative = inhibition, hits mostly inhibitors; active = well fitted inhibition curve with a large enough effect; inconclusive = small, poorly fitted or top-dose-only effect, or another doubt; inactive = no such curve, though single readings can be large or run the other way; also: potency is read from the fitted curve at half-maximal effect
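Antiviral activity was scored by luciferase reporter output from cells infected with HCVcc-Cre (~0.5 moi) in presence of compound, 44 h infection period, cells seeded 1,000/well 4 h prior.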
Lassa entry inh – qHTS for Inhibitors of binding or entry into cells for Lassa Virus | Lassa virus pseudotype entry inhibition, cell reporter | Potency, µM (doses to about 37.9 µM), inactives show at the top dose activity change, negative = inhibition, actives largely listed as inhibitors | 1.2% of 300,000 active | AID 540256, 2011; calls by dose curve; tested in HEK293 cells; also: potency is read from the fitted curve at half-maximal effect; nearly all actives have a fitted effect of over 50% in size
MARV entry inh – qHTS for inhibitors of binding or entry into cells for Marburg Virus; Marburg virus pseudotyped entry inhibition, cell reporter; 1.8% of 300,000 active; Potency, µM (top dose mostly 37.8 µM), for inactives: at the top dose activity change, negative = inhibition, hits mostly inhibitors; calls by dose curve; tested in HEK293 cells; also: potency is read from the fitted curve at half-maximal effect
FMDV inh – High Throughput Screening for Foot and Mouth Disease Virus Antivirals | FMDV antiviral cell-based qHTS | Potency, µM (top dose mostly 57.9 µM), for inactives: at the highest dose activity change, negative = inhibition, usual class: inhibitors | 1.2% of 410,000 active; calls by dose curve; tested in HEK293T cells; also: read-out not given here; potency is read from the fitted curve at half-maximal effect; nearly all actives have a fitted effect of over 45% in size
HCMV inh – qHTS Assay for inhibitors of the human cytomegalovirus (HCMV) | 4.5% of 410,000 active | AID 1259415, 2018 | activity change, negative = inhibition, % at 57.5 µM | HFF cells, HCMV-luciferase reporter, 72 h; stronger effect = lower value; in the data active = activity change below about -60%; inconclusive = no clear call, values can overlap the other calls; inactive = above about -39%
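Two-dose cell screen: HFF monolayers treated with compounds and infected with luciferase-expressing HCMV at 1 PFU/cell, 72 h at 37C, then lysed for luciferase measurement.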
Active calls of the source: *; ? = inconclusive; . = no result shown; ! = not confirmed by another sample; [ ] = dose if it differs, or a comment. The list is not random: actives were taken first. Their share in the collection is about 7.9%. % is scaled to controls: 0 for no effect and ±100 for the full control effect.

SMILES	HCV inhibitor	Lassa entry inh	MARV entry inh	FMDV inh	HCMV inh
COc1ccc(S(=O)(=O)Oc2ccc3ccccc3c2)cc1	?	?	-2%	-6%	-20
Cc1ccccc1NNC(=O)C(=O)NNc1ccccc1C	-1%	.	.	2%	49
COc1cccc(C2=CC(c3cc(OC)ccc3OC)n3nnnc3N2)c1 (configuration not stated)	?	?	?	-40%	-34
Cn1nnnc1SCCCNCc1ccccc1OCc1ccc(Cl)cc1	.	-4%[46.1 µM]	?	0%	-15
CCOC(=O)[C@H]1[C@H]2COc3ccc(Cl)cc3[C@@H]2N2C(=O)CNC(=O)[C@@]12C	-19%	.	.	0%	-6
COc1ccc(-c2nn3ncccc3c2-c2ccnc(Nc3cccc(C(F)(F)F)c3)n2)cc1	.	25µM*	.	.	.
COc1ccc(-c2nnc(N3CCCCC3)c3ccccc23)cc1	17%	-9%	13%	?	.
O=C1OC(OC(=O)c2cccnc2Nc2cccc(C(F)(F)F)c2)c2ccccc21 (configuration not stated)	.	.	.	-2%	.
O=C1C(Cc2ccccc2)Nc2ncnc(N3CCOCC3)c2N1Cc1ccccc1 (configuration not stated)	-6%	.	.	0%	-101*!
CC(OC(=O)CC(C)c1ccccc1)C(=O)Nc1ccc(Cl)cn1 (configuration not stated)	-11%	12%	?	?	-2
CCNC(=O)COc1ccc(C=O)cc1OC	3%	18%	16%	2%	-86*
CC1(C(=O)NS(=O)(=O)c2ccccc2OC(F)(F)F)CCN1C(=O)c1ccccc1 (configuration not stated)	.	.	.	-3%	6
O=C(NCCC1=CCCCC1)c1ccc(F)cc1	1%	10µM*	?	?	-29
COc1ccccc1CNC(=O)c1cnn(-c2nccc(-c3cccs3)n2)c1C	.	.	.	49%	.
C=CCN1C(=O)CC[C@@]23C1=NC(C(=O)OC)=C(C(=O)OC)[C@@H]2N(CC=C)c1ccccc13	.	.	-3%[14.2 µM]	.	.
CCOC(=O)c1ccc(NC(=O)CN2CCc3ccccc3C2)cc1	-9%	0%	-16%	17%	63
O=C(Nc1cc([N+](=O)[O-])ccc1C(=O)Nc1cccnc1)c1ccccc1	?	-35%	?	-5%	?
Fc1ccc(C[n+]2c(-c3ccccc3)cc(-c3ccccc3)cc2-c2ccccc2)cc1	10µM*	.	.	0%	-84*
COc1cc(C2C3=C(COC3=O)Oc3cc4c(cc32)OCO4)cc(OC)c1OC(C)=O (configuration not stated)	4%	?	?	7%	-69*
CCC(=O)Nc1ccc(Cl)c(NC(=O)c2ccccc2OC)c1	-7%	5%[46.1 µM]	?	3%	-62*
CCc1ccc2c(c1)C1(NN=C(c3ccc(C)cc3)S1)C(=O)N2 (configuration not stated)	10µM*	3%	?	-24%	-101*
O=C(CS(=O)(=O)Cc1ccccc1)Nc1ccc(Cl)cn1	5%	8%	1%	37%	-23
CC(C)CCn1cnc2c(sc3nc4c(cc32)CSC(C)(C)C4)c1=O	25%	3%	-13%	-3%	-74*
CCC1(C2CCN(C(=O)c3ccc(C)cc3C)CC2)NC(=O)N(CCc2scnc2C)C1=O (configuration not stated)	.	.	.	21%	.
O=C(C[n+]1ccccc1)N1c2ccccc2Sc2ccccc21	?	.	-9%[46.1 µM]	7%	-75*
SMILES	HCV inhibitor	Lassa entry inh	MARV entry inh	FMDV inh	HCMV inh
COc1ccc2c(-c3ccccc3)cc(SCC(N)=O)nc2c1	?	?	5.6µM*	-23%	-25
CCOC(=O)c1c(NC(=O)c2cccs2)sc(C(=O)N2CCOCC2)c1C	-19%	3%	10%[46.1 µM]	14%	-22
CCOC(=O)c1cc2c(=O)n3ccccc3nc2n(C(C)C)c1=NC(=O)c1c(-c2c(F)cccc2Cl)noc1C	2µM*	?	?	-16%	-90*!
COc1cc2c(=O)c(S(=O)(=O)c3ccc(F)cc3)cn(Cc3ccccc3C)c2cc1OC	.	-28%[46.1 µM]	-1%[46.1 µM]	-15%	5
CN(Cc1ccccc1F)c1nc(-c2cccs2)nc2ccccc12	?	0%	3%	?	-60*
CC1(C)CC(=O)C=C(c2ccc(Oc3ccccc3)cc2)C1=O	.	.	.	-23%	-16
O=S(=O)(c1cccs1)N1CCC(CO)(Cc2ccc(Cl)cc2)CC1	?	?	7.9µM*	?	21
Cc1cccc(Cn2c(SCC(=O)Nc3ccccc3)nc3c2c(=O)[nH]c(=O)n3C)c1	25µM*	.	.	-24%	23
CCN1C(=S)NC(c2cccs2)C(C(=O)OC)=C1C (configuration not stated)	.	?	38%[14.2 µM]	.	.
CC1CCN(C(=O)c2ccc(Br)c(S(=O)(=O)N3CCOCC3)c2)CC1	4%	1%	8%[46.1 µM]	0%	-31
CNC(=S)n1cnc(N)n1	5%	.	.	-13%	-65*
CC1CC(C)CN(C(=O)c2cccc(S(=O)(=O)N(C)c3ccccc3)c2)C1 (configuration not stated)	32µM*	?	?	0%	?
CCOc1ccc(-c2nc(CSCC(=O)NCc3ccco3)c(C)o2)cc1	?	?	?	-9%	?
COc1ccc(NC(=O)Cc2ccccc2F)cc1S(=O)(=O)N1CCCCC1	?	.	.	21%	-18
COc1ccc(C)cc1-n1nnnc1SCn1nnc2ccccc2c1=O	?	?	-25%	-16%	-80*
COc1cc(/C=N/Nc2nc(Nc3ccc(C)cc3)nc(-n3nc(C)cc3C)n2)cc(OC)c1OC	?	?	?	-7%	21
CCC(C)c1ccc(C2C3=C(Nc4nc(N)[nH]c(=O)c42)c2ccccc2C3=O)cc1 (configuration not stated)	7.9µM*	.	.	11%	-65*
C/C(CCC12CC3CC(CC(C3)C1)C2)=N\NC(N)=S	11µM*	?	-25%	0%	-37
CCOC(=O)/C(=C\c1ccccc1)C(=O)c1cc(C(C)=O)c(Nc2ccccc2)s1	7.1µM*	?	?	14µM*	-105*
O=C(Nc1cccc(C(F)(F)F)c1)C1CC(=O)N(CCc2ccccc2)C1 (configuration not stated)	1%	.	.	7%	-21
